Measured values reported in the emibetuzumab library of Makowski et al. (2022).
The other results are listed elsewhere or left out. The hit rate among all sequences tested is not known here.

B1: VH:VL chains; a variant is named by its letters at X, in order (parent)
chain 1: QVQLVQSGAEVKKPGASVKVSCKASGYTFTDYXMHWVRQAPGQGLEWMGXVNPNXXXTTYNQKFEGRVTMTTDTSTSTAYMELRSLRSDDTAVYYCARXNXLDXWGQGTTVTVSS
chain 2: DIQMTQSPSSLSASVGDRVTITCSVSSSVSSIYLHWYQQKPGKAPKLLIYSTSNLASGVPSRFSGSGSGTDFTLTISSLQPEDFATYYCQVYSGYPLTFGGGTKVEIK

Variants of: B1
Assay: yeast display scFab, FACS + sequencing
Conditions: with MET
Summary of the method: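 Two magnetic rounds on Protein A beads coated with HGFR-Fc, followed by FACS, were used to enrich a yeast surface scFab library mutated in the heavy-chain CDRs. FACS gated the top 50% antigen-positive cells after 3 h labelling at room temperature with 1 nM HGFR-Fc and anti-Myc in PBSB plus 1% milk. Binding to the antigen was scored positive when a sequence occurred in both antigen-positive samples from deep sequencing and negative when it occurred only in the input.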

Row | Variant | antigen binding call
1 | VTTKSAVA | no binding
2 | DRRKAFSA | no binding
3 | VEEEGDAA | no binding
4 | VAGGDDVA | no binding
5 | VEGTGDWD | no binding
6 | VRGRGFVV | binds
7 | YRGRGFVV | binds
8 | VRGKAFVV | no binding
9 | VRAGADVV | no binding
10 | VRARGFVV | binds
11 | YRGKGYVV | binds
12 | VATKGFVV | no binding
13 | FEKEADAF | no binding
14 | ATTGSASF | no binding
15 | DAETAAAA | no binding
16 | SRGRGVGA | no binding
17 | SRGRGAVS | binds
18 | SRGRDAWA | no binding
19 | SRGRGAWS | binds
20 | SRGRGAWA | binds
21 | STGTGSGA | no binding
22 | SRGRGSGA | binds
23 | DAGRGAVS | no binding
24 | VETGNDLV | no binding

Row | Variant | antigen binding call
25 | STGTGYVF | no binding
26 | AAKEGALV | no binding
27 | AKGRADVY | no binding
28 | YARETAGV | no binding
29 | DRRGDDGA | no binding
30 | YKRGDDGD | binds
31 | YTEGDDGD | no binding
32 | DRAGDDGD | no binding
33 | YRGRDDGD | binds
34 | YRRGDDGD | binds
35 | VRGRDDGV | no binding
36 | DRGRDDVD | no binding
37 | YKRGDDLV | no binding
38 | AEGGTDVV | no binding
39 | SREAADAV | no binding
40 | VKATAVAV | no binding
41 | VKERGDAV | no binding
42 | VKARGAGS | binds
43 | VAARGFGS | no binding
44 | VKEGGAVV | no binding
45 | SKGRSDGV | no binding
46 | VKTGGAVV | binds
47 | VEGGGSGV | no binding
48 | VKARGSGV | binds

Row | Variant | antigen binding call
49 | VKGRADGV | no binding
50 | VKAGGAGS chain 1 G44D | no binding
51 | VKTGGSWV | no binding
52 | VKGRSDGV | binds
53 | VGARNSGV | no binding
54 | SEGTGSSV | no binding
55 | DGGKNAGV | no binding
56 | DTGTGDAA | no binding
57 | YKARGAGV | binds
58 | YKGEGDGV | no binding
59 | VKGESAGV | no binding
60 | YKTKSDGV | no binding
61 | VKARSAGV | no binding
62 | YKTGGAGV | binds
63 | YEKETAGV | no binding
64 | YKTGDDGV | no binding
65 | YKKRGAGV | binds
66 | VKARGAGV | binds
67 | YKTGGDGV | no binding
68 | DKAGGAGV | no binding
69 | FEAESYGV | no binding
70 | FKARGSGV | binds
71 | FKAGSSGV | no binding
72 | FKATTSGA | no binding

Row | Variant | antigen binding call
73 | VAGTDAGA | no binding
74 | YRRRGDAA | binds
75 | YRRGSFAA | binds
76 | YRRRGVAA | binds
77 | SREGGFAA | no binding
78 | YRRRGYAA | binds
79 | SRKGGDAA | no binding
80 | VGGGASGV | no binding
81 | FTGRAYGF | no binding
82 | VAGRSDLV chain 1 R67H | no binding
83 | DAKEGAGD | no binding
84 | VTGEDDWD | no binding
85 | VGGGNAGD | no binding
86 | YREGGFAA | no binding
87 | YRRRGAVA | binds
88 | YRRRGFAA | binds
89 | YRRRGAAA | binds
90 | YRRRGYVA | binds
91 | VRAGADVY | no binding
92 | YGETGDSV | no binding
93 | FTETGFGA | no binding
94 | YRRRGFVA | binds
95 | VRERGSAD | binds
96 | YRERGAAD | binds

Row | Variant | antigen binding call
97 | YAEGDAAD | no binding
98 | YRERDSAD | no binding
99 | YRERGSAD | binds
100 | FRERGSAD | binds
101 | VEGTSDVV | no binding
102 | DTTGSAVA | no binding
103 | YKGGGYGA | binds
104 | YKGGGAGA | binds
105 | YKGEADGA | no binding
106 | YKGGSAGA | binds
107 | YEGGGDGA | no binding
108 | VKGGGYGA | no binding
109 | VKGGGFGA | no binding
110 | FKGGGFGA | no binding
111 | YTGATAGA | no binding
112 | YRRRGSGF | binds
113 | YRRRGAGF | binds
114 | YRRRGAWF | binds
115 | YRTRGSGF | binds
116 | FTKASYVY | no binding
117 | VEARGDWV | no binding
118 | STRKSYAA | no binding
119 | STKAASWV | no binding
120 | FTGGDALA | binds

Row | Variant | antigen binding call
121 | STGTGALA | no binding
122 | FRERGYGA | no binding
123 | VTGGDALA | no binding
124 | YRERNAAA | no binding
125 | YRERGALA | binds
126 | YRERGAAA | binds
127 | FRERGALA | binds
128 | FRERGDGA | no binding
129 | SGRGNSVD | no binding
130 | VEEEGDVA | no binding
131 | STEEGDWV | no binding
132 | AEGTNAGD | no binding
133 | VETGNDAV | no binding
134 | FRERGAAA | binds
135 | FRGRGALA | binds
136 | YRERGSAA | binds
137 | FRERNAAA | no binding
138 | FEEGTDWY | no binding
139 | DGGKNDAV | no binding
140 | YGETGFGS | no binding
141 | YRARSFGS | binds
142 | YRAGGFGS | binds
143 | YRAGGFGY | binds
144 | YAAGSFGY | no binding

Row | Variant | antigen binding call
145 | DRAGDAGY | no binding
146 | YRARSFGD | no binding
147 | YRAGGAGY | binds
148 | SRARDFGY | no binding
149 | SEARSSGF | no binding
150 | YATEAFSD | no binding
151 | YAKGDDAS | no binding
152 | DEGGGDGA | no binding
153 | DAGKSDWY | no binding
154 | YAEESDVA | no binding
155 | DTGTGALV | no binding
156 | YRARGSGY | binds
157 | YRAGGVGS | binds
158 | YRARGAGY | binds
159 | YRAGGYGY | binds
160 | YRARGYVY | no binding
161 | DTKAADWY | no binding
162 | VKEGGDVV | no binding
163 | YKGKDSSV | binds
164 | YKRESSSV | binds
165 | YAGKDDWV | no binding
166 | YGRTSAAV | no binding
167 | VEGTSSSV | no binding
168 | YKRESAAV | binds

Row | Variant | antigen binding call
169 | YERESAAV | no binding
170 | FEGGTDVV | no binding
171 | YKGRGAGF | binds
172 | YKGRGAAF | binds
173 | YKGRGYGF | no binding
174 | YKGRGSAF | binds
175 | DAGRSDLV chain 1 R67H | no binding
176 | SAGEGDVY | no binding
177 | FAKEGFWD | no binding
178 | VRTADVGV | no binding
179 | VRERGDGV | no binding
180 | VETRSSSV | no binding
181 | VRTRSSGV | binds
182 | VRTRGSGV | binds
183 | VETEGSGV | no binding
184 | DGGTNAGD | no binding
185 | YRTGGSSV | binds
186 | YREKGSSA | binds
187 | DREEGSSA | no binding
188 | YTTGGSSA | no binding
189 | YTEKGVGV | no binding
190 | YREKGSSV | binds
191 | VAEKGSSA | no binding
192 | DATGGSSV | no binding

Row | Variant | antigen binding call
193 | DTKRTAVA | no binding
194 | ATTKSAGD | no binding
195 | YRRGGVGV | binds
196 | YRRGGAGV | binds
197 | DARGGFGV | no binding
198 | DREEGVGV | no binding
199 | YRRGGFGV | binds
200 | YRGKDVGV | binds
201 | YRRGSVGV | no binding
202 | VEGGGDVV | no binding
203 | SEEEGASV | no binding
204 | YKARGAWD | binds
205 | YKAGGAWD | binds
206 | YAARGAWD | no binding
207 | YKARGSLY | binds
208 | YKGRGALY | binds
209 | SKERGSLV | no binding
210 | YKGRGSLY | binds
211 | YKARGSLV | binds
212 | DKEGGSLV | no binding
213 | YKGRAALY | no binding
